In the library only some 3.9% were active in any assay of this set; here they are far more common.
Autofluor counter – compound fluorescence in toxin protease inhibitor counterscreen; fluorescence intensity (no concentration beside the values); actives 3.1% (n = 360,000); compound autofluorescence counterscreen, microsphere flow cytometry; stronger effect = higher value; in the data active means fluorescence intensity above about 16000
BoNT A protease – blocks Botulinum neurotoxin A light chain protease | multiplex microsphere protease substrate cleavage, flow cytometry | actives 0.17% (n = 360,000) | inhibition, % at 10 µM
SARS 3CLpro inh-1 – SARS-CoV 3CLpro protease inhibition | P0C6X7 | recombinant SARS-CoV 3CLpro, quenched FRET peptide cleavage | inhibition, % at 6 µM | actives 0.14% (n = 290,000) | AID 1706; in the data active means inhibition above about 12%
BoNT F protease – inhibitors of Botulinum neurotoxin F light chain protease. Multiplex microsphere protease cleavage assay, flow cytometry. inhibition, % at 10 µM. actives 0.22% (n = 360,000); in the data active means inhibition above about 35%, passing the limit was not always enough
Anthrax LF prot – inhibitors of Bacillus anthracis lethal factor protease; multiplex microsphere protease cleavage assay, LF; P15917; inhibition, % at 10 µM; actives 0.12% (n = 360,000); AID 588501
CCHFV vOTU inh – blocks the CCHF virus ovarian tumor domain protease | AID 651958 | inhibition, % at 11.5 µM | actives 0.55% (n = 370,000) | CCHFV vOTU protease, Pep-AMC fluorescence; in the data active means inhibition above about 30%
SARS 3CLpro inh-2 – SARS 3CLpro inhibition, confirmation assay; shares compounds with SARS 3CLpro inh-1; QFRET protease activity assay; inhibition, % at 6 µM; actives 36% (n = 380); AID 1879; in the data active means inhibition above about 13%
A number is an active result; . = inactive; ? = inconclusive; / = no result shown. Unless noted, no stated cut-off is given here; in the data, active means inhibition above about 30%; inconclusive means no clear call, values can overlap the other calls; inactive means below that.

SMILES | Autofluor counter | BoNT A protease | SARS 3CLpro inh-1 | BoNT F protease | Anthrax LF prot | CCHFV vOTU inh | SARS 3CLpro inh-2
Cc1nn(-c2ccccc2)c(N)c1C(c1ccccc1)c1c(C)nn(-c2ccccc2)c1N | . | . | 14 | . | . | . | .
Clc1ccc(CN2CCN(c3ncnc4scc(-c5cccs5)c34)CC2)cc1 | ? | . | . | . | . | . | /
O=C(O)c1cccc(NS(=O)(=O)c2ccc(C3CCCCC3)cc2)c1 | . | . | 12.3 | . | . | / | .
CN(Cc1ccccc1)C(=O)OCc1cn(Cc2ccccc2C(F)(F)F)nn1 | / | / | / | / | / | . | /
COc1cc(CNCCc2c[nH]c3ccccc23)cc(OC)c1 | . | . | 71.0 | . | . | . | .
COc1ccc(N2C(=O)c3[nH]nc(-c4ccccc4)c3C2c2ccc(Br)cc2)cc1 (centres undefined) | / | / | / | / | / | . | /
CCN1CCn2c1nc(N1CCCCC1)nc2=O | . | . | . | . | . | . | /
O=C(c1c(Cl)nc2sccn12)N1CCN(c2cccc(Cl)c2)CC1 | . | . | 44 | . | . | . | .
CC1CN(c2nc3ccccc3nc2SCC(=O)N2CCN(S(=O)(=O)c3ccccc3)CC2)CC(C)O1 (centres undefined) | / | / | / | / | / | . | /
O=C(OC12CCCN(C1)/C(=C/c1ccncc1)C2)c1ccco1 (centres undefined) | / | / | / | / | / | . | /
COc1ccc(N2CCN(C(=O)c3cc(=O)[nH]c4ccccc34)CC2)cc1 | . | . | 27.0 | . | . | . | 26.7
CC(=O)Nc1sc2c(c1CN1CCCC1)CCCC2 | . | . | . | . | . | . | /
O=S1(=O)c2c(cccc2N2CCSCC2)Oc2ccccc2CN1Cc1cn(Cc2ccc(C(F)(F)F)cc2)nn1 | / | / | / | / | / | . | /
CC(=O)Nc1nc2ncccn2c1-c1ccc(F)c(F)c1 | / | / | / | / | / | . | /
COc1ccccc1-c1nnc2n1N=C(c1ccc3c(c1)OCO3)CS2 | / | / | / | / | / | . | /
CC(C)(C)OC(=O)CNC(=O)c1[nH]cnc1C(=O)NC(c1ccccc1)c1ccccc1 | . | . | 12.7 | . | . | . | .
CCCCNC(=O)C[C@@H]1C[C@@]2(C(=O)OC)CC(C)(C)CC=C2N(CCc2ccc(OC)c(OC)c2)C1=O | / | / | / | / | / | . | /
O=C(c1cc(=O)[nH]c2ccccc12)N1CCN(c2cccc(C(F)(F)F)c2)CC1 | . | . | 45.9 | . | . | . | 44.3
CN(Cc1ccccc1)S(=O)(=O)c1cccc(C(=O)OCc2ccc(Oc3ccccc3)cc2)c1 | / | / | / | / | / | . | /
COc1ccc(OC)c(NS(=O)(=O)c2ccc(Br)s2)c1 | / | / | . | / | / | / | /
O=c1[nH]c(=O)n(-c2ccccc2F)c(O)c1/C=C1\C=Nc2ccccc21 | . | . | 29.2 | . | . | . | 38.5
CC(C)(C)C(=O)NC(=S)Nc1sc2c(c1C#N)CCCCC2 | . | . | 33.6 | . | . | . | .
O=S(=O)(Nc1cc(F)ccc1F)c1cccc2nonc12 | . | . | 12.9 | . | . | . | .
NC(=S)N/N=C/c1ccc(C23CC4CC(CC(C4)C2)C3)cc1 | / | / | 14 | / | / | / | .
CC(=O)c1c(OC(=O)c2ccco2)c2ccccc2n1C | . | . | 12.8 | . | . | . | 15.6
SMILES | Autofluor counter | BoNT A protease | SARS 3CLpro inh-1 | BoNT F protease | Anthrax LF prot | CCHFV vOTU inh | SARS 3CLpro inh-2
N#CCC(=O)N/N=C/c1c(-c2ccccc2)n(-c2ccccc2)c2ccccc12 | . | . | 22 | . | . | . | 23
CC1CC(=O)c2cnc(Nc3cccc(C(F)(F)F)c3)nc2C1 (centres undefined) | . | . | . | . | . | . | /
CCOc1ccc(S(=O)(=O)N(CC)CC)cc1N | . | . | . | . | . | . | /
CCc1c(C)sc(NC(=O)Cc2ccccc2OC)c1C(=O)N1CCOCC1 | . | . | 12.8 | . | . | . | .
Cc1cc(C)c(N(C(=O)Cn2nnc3ccccc32)C(C(=O)NC(C)(C)C)c2ccsc2)c(C)c1 (centres undefined) | . | . | 43.3 | . | . | . | 69.2
O=S(=O)(Nc1ccc(S(=O)(=O)Nc2nccs2)cc1)c1ccc(Br)cc1 | . | . | 47.3 | . | . | . | .
COC(=O)c1ccc(N=NNc2ccccc2)cc1 | . | . | . | . | . | . | /
CCOC(=O)N1CCN(C(=O)C[C@H]2C[C@@]3(C(=O)OCC)CCCC4=C3N(CCC4)C2=O)CC1 | / | / | / | / | / | . | /
Cc1ccc(C2CC(c3cccs3)=NN2C(=O)CCl)cc1 (centres undefined) | . | . | 54.7 | . | . | . | 70.1
